Results filed as inconclusive are left out. Unmarked numbers belong to inactive results. Calls of active or inactive are those of the source. Unless noted, calls follow the shape of the full dose curve.

Assay [1] deals with Peroxisome proliferator-activated receptor delta (Homo sapiens) (UniProt Q03181). As to the kind of experiment: qHTS assay to identify small molecule agonists of the peroxisome proliferator-activated receptor delta (PPARd) signaling pathway (AID 743212). A digest of the protocol:
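HEK293H UAS-bla reporter cells, human PPARd system; compounds delivered in DMSO after 5 h plating, then at 37 C. Beta-lactamase FRET read, 2 h RT substrate step.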

Assay [2] can be described thus: qHTS assay to identify small molecule agonists of the farnesoid-X-receptor (FXR) signaling pathway - cell viability counter screen (AID 743218; active = well fitted curve in the direction sought with a large enough effect in the repeat runs; an effect the other way counts as inactive or inconclusive; also: nearly all actives have a fitted effect of over 45% in size). A digest of the protocol: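 FXR-UAS-bla HEK 293T cells exposed to compounds for 16 h at 37C. Cytotoxicity read in the same wells by CellTiter-Glo luminescence after 30 min at room temperature, following the beta-lactamase FRET read.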
For orientation: In qHTS, concentration-response curves come from the screen itself.

In assay [3] the target is Bile acid receptor (Homo sapiens) (UniProt Q96RI1). Nature of the assay: qHTS assay to identify small molecule agonists of the farnesoid-X-receptor (FXR) signaling pathway (AID 743220; active = well fitted activation curve with a large enough effect in the signal ratio in the repeat runs, not every such curve was filed as active; the % refers to the signal ratio). Summed up:
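Beta-lactamase reporter under UAS control in GeneBLAzer FXR HEK 293T cells (5000/well) measured with LiveBLAzer FRET substrate after 2 h at room temperature. Compound exposure lasted 16 h at 37C.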

Assay [4] can be described thus: qHTS assay to identify small molecule antagonists of the farnesoid-X-receptor (FXR) signaling pathway - cell viability counter screen (AID 743221; active = well fitted cell-killing curve with a large enough effect in the repeat runs, not every such curve was filed as active; also: nearly all actives have a fitted effect of over 50% in size). A digest of the protocol:
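Compound effects on cell number were measured as CellTiter-Glo luminescence in HEK 293T cells expressing FXR-UAS-bla, after 16 h at 37 C with 50 uM CDCA (final).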

Assay [5] has as its target Vitamin D3 receptor (Homo sapiens) (UniProt P11473). As to the kind of experiment: qHTS assay to identify small molecule antagonists of the vitamin D receptor (VDR) signaling pathway (AID 743223; active = well fitted inhibition curve with a large enough effect in the signal ratio in the repeat runs, not every such curve was filed as active; the % refers to the signal ratio). Summed up:
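Beta-lactamase activity in VDR-bla cells is measured by FRET substrate fluorescence (2 h, room temperature) after cells spend 16 h at 37C with test compound and 3 nM final 1alpha,25-dihydroxyvitamin D3.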

Assay [6] in a line: qHTS assay to identify small molecule antagonists of the vitamin D receptor (VDR) signaling pathway - cell viability counter screen (AID 743225; active = well fitted curve in the direction sought with a large enough effect in the repeat runs; an effect the other way counts as inactive or inconclusive; also: nearly all actives have a fitted effect of over 50% in size). A digest of the protocol:
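In this counter screen, VDR-bla HEK 293T cells receive test compound plus 3 nM final calcitriol for 16 h at 37C. Room-temperature steps of 2 h with the beta-lactamase substrate, then 30 min with CellTiter-Glo, precede the luminescence read.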

The nature of assay [7]: qHTS assay to identify small molecule agonists of the NFkB signaling pathway - cell viability counter screen (AID 1159515). Also: series mostly up to about 61 µM; nearly all actives have a fitted effect of over 55% in size. Summed up: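 NFkB-bla ME-180 cells, 2,000/well, plated overnight at 37 C; compound added for 5 hr at 37 C. Viability read in the same wells as the bla reporter, by CellTiter-Glo luminescence after 30 min at room temperature.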
Assay [8] can be described thus: qHTS assay to identify small molecule agonists of the endoplasmic reticulum stress response signaling pathway (AID 1159516; active = well fitted activation curve with a large enough effect in the signal ratio in the repeat runs, not every such curve was filed as active; the % refers to the signal ratio). A digest of the protocol: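 CellSensor ESRE-bla HeLa cells, 1,500 per well, plated overnight, then exposed to compounds for 5 hr at 37 C. Beta-lactamase reporter read with LiveBLAzer B/G FRET substrate after 2 hr at room temperature, 405 nm excitation, 460 and 530 nm emission.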

Assay [9] can be described thus: qHTS assay to identify small molecule agonists of the endoplasmic reticulum stress response signaling pathway - cell viability counter screen (AID 1159517).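 Also: HeLa cells carrying an ER stress response element beta-lactamase reporter; series mostly up to about 61 µM; nearly all actives have a fitted effect of over 50% in size.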 A digest of the protocol: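 Cells, HeLa ESRE-bla; density, 1,500/well; dosing, 5 hr at 37 C, 5% CO2; readout, CellTiter-Glo luminescence after 30 min RT.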
Assay [10] in a line: qHTS assay to identify small molecule agonists of the AP-1 signaling pathway - cell viability counter screen (AID 1159525). Also: nearly all actives have a fitted effect of over 55% in size. A digest of the protocol: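 Luminescent ATP readout (Cell Titer Glo, 30 min RT), normalised to DMSO and tetra n-octyl ammonium bromide controls. Cells were ME-180 AP-1-bla in 0.5% dialyzed FBS Opti-MEM, with a 5 h, 37 °C compound exposure.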
Assay [11] in a line: qHTS assay to identify small molecule agonists of the peroxisome proliferator-activated receptor delta (PPARd) signaling pathway - cell viability counter screen (AID 743211; active = well fitted curve in the direction sought with a large enough effect in the repeat runs; an effect the other way counts as inactive or inconclusive; also: nearly all actives have a fitted effect of over 55% in size; also: potency is read from the fitted curve at half-maximal effect). A digest of the protocol:
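Following 5 h plating at 37 C and 5% CO2, PPARd UAS-bla HEK293H cells took up test compounds for 17 h. Viability was quantified by luminescence 30 min after CellTiter-Glo addition at room temperature.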

A short description of assay [12]: qHTS assay to identify small molecule antagonists of the peroxisome proliferator-activated receptor delta (PPARd) signaling pathway - cell viability counter screen (AID 743213; active = well fitted curve in the direction sought with a large enough effect in the repeat runs; an effect the other way counts as inactive or inconclusive; also: nearly all actives have a fitted effect of over 50% in size; also: potency is read from the fitted curve at half-maximal effect). Summed up: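 In this counter screen, HEK293H cells carrying a UAS-beta-lactamase reporter are co-treated with test compounds and 300 nM L165041 (final) for 17 h at 37 C; cell viability is quantified by CellTiter-Glo luminescence.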

Assay [13] has as its target Peroxisome proliferator-activated receptor delta (Homo sapiens) (UniProt Q03181). Nature of the assay: qHTS assay to identify small molecule antagonists of the peroxisome proliferator-activated receptor delta (PPARd) signaling pathway (AID 743215; active = well fitted inhibition curve with a large enough effect in the signal ratio in the repeat runs, not every such curve was filed as active; the % refers to the signal ratio;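 also: cells stimulated with agonist L165041 at 300 nM final during compound exposure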; also: potency is read from the fitted curve at half-maximal effect). Summed up: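 PPARd-bla HEK293H cells (UAS-bla reporter) preincubated 5 h, then given compound plus 300 nM final L165041 agonist for 17 h at 37 C. Beta-lactamase activity read by LiveBLAzer B/G FRET substrate fluorescence after 2 h at room temperature.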

The target of assay [14] is Vitamin D3 receptor (Homo sapiens) (UniProt P11473). As to the kind of experiment: qHTS assay to identify small molecule agonists of the vitamin D receptor (VDR) signaling pathway (AID 743222). A digest of the protocol: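 VDR-bla cells plated 4 h at 37 C, then exposed to compounds for 16 h at 37 C. Beta-lactamase reporter activity measured by fluorescence after 2 h room-temperature loading with LiveBLAzer B/G FRET substrate.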
Sequence of Vitamin D3 receptor (Homo sapiens) (P11473 whole entry, looked up): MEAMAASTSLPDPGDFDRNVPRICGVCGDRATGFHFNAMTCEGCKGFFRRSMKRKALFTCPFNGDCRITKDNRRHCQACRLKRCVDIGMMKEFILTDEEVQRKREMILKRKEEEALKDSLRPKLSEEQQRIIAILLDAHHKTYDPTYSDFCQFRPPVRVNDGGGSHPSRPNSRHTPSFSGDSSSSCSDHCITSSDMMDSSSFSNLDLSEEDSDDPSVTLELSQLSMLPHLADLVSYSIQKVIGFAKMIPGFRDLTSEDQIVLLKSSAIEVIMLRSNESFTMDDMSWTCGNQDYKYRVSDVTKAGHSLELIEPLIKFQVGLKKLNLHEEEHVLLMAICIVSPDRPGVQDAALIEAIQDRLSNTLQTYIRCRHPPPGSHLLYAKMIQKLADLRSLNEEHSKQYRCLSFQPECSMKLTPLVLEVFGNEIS

Assay [15] in a line: qHTS assay to identify small molecule agonists of the AP-1 signaling pathway (AID 1159526).
Assay [16] in a line: qHTS assay to identify small molecule agonists of the vitamin D receptor (VDR) signaling pathway - cell viability counter screen (AID 743224; active = well fitted curve in the direction sought with a large enough effect in the repeat runs; an effect the other way counts as inactive or inconclusive). Summed up:
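VDR-bla cells, 4 h after plating, exposed to compounds for 16 h at 37C; viability then read in the same wells as CellTiter-Glo luminescence after 30 min at room temperature, following the bla FRET read.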

The target in assay [17] is Nuclear receptor ROR-gamma (Homo sapiens) (UniProt P51449). Nature of the assay: qHTS assay to identify small molecule antagonists of the retinoid-related orphan receptor gamma (ROR-gamma) signaling pathway (AID 1159521; active = well fitted curve in the direction sought with a large enough effect in the repeat runs; an effect the other way counts as inactive or inconclusive). A digest of the protocol: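 Screening format: cell-based luciferase reporter in CHO cells with doxycycline-inducible RORγ. Compound pre-exposure lasts 2 h, doxycycline is 1 uM final, induction runs 16 h at 37 C, and ONE-Glo luminescence is read.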

Assay [18] has as its target Retinoic acid receptor RXR-alpha (Homo sapiens) (UniProt P19793). As to the kind of experiment: qHTS assay to identify small molecule agonists of the RXR signaling pathway (AID 1159527). Also: nearly all actives have a fitted effect of over 35% in size. Summed up:
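Fluorescence ratio readout (460 vs 530 nm) from GeneBLAzer RXR-alpha HEK 293T cells after 16 hr compound treatment; cells seeded 5 hr beforehand in low-serum, charcoal-stripped medium.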

In assay [19] the target is Bile acid receptor (Homo sapiens) (UniProt Q96RI1). Nature of the assay: qHTS assay to identify small molecule antagonists of the farnesoid-X-receptor (FXR) signaling pathway (AID 743217; active = well fitted inhibition curve with a large enough effect in the signal ratio in the repeat runs, not every such curve was filed as active; the % refers to the signal ratio). A digest of the protocol: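 FXR-UAS-bla HEK 293T cells (beta-lactamase reporter) given compound plus chenodeoxycholic acid (50 uM final), 16 h at 37C. LiveBLAzer B/G FRET substrate added for 2 h at room temperature; fluorescence read.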
Sequence of Bile acid receptor (Homo sapiens) (Q96RI1 whole entry, looked up): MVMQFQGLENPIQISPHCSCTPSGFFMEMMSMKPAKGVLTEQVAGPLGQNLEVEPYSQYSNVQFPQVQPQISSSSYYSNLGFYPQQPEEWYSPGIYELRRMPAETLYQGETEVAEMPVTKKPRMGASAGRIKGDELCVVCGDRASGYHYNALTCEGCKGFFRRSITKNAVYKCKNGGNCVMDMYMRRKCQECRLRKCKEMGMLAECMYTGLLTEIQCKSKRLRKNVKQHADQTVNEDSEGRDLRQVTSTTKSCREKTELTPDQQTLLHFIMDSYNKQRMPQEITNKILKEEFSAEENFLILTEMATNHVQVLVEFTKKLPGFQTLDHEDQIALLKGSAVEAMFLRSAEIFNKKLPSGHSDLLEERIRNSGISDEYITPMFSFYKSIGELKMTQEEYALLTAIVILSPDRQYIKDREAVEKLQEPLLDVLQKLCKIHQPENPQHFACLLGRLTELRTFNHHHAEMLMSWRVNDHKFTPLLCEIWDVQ

Assay [20] is described as follows: qHTS assay to identify small molecule antagonists of the retinoid-related orphan receptor gamma (ROR-gamma) signaling pathway - cell viability counter screen (AID 1159520; active = well fitted curve in the direction sought with a large enough effect in the repeat runs; an effect the other way counts as inactive or inconclusive; also: nearly all actives have a fitted effect of over 50% in size). Summed up:
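Cytotoxicity was read from cellular ATP (CellTiter-Glo luminescence) after 16 hr at 37 C with 1 uM doxycycline induction. The inducer was added 2 hr after compound transfer to Tet-on ROR gamma CHO cells.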

Sequence of Retinoic acid receptor RXR-alpha (Homo sapiens) (P19793 whole entry, looked up): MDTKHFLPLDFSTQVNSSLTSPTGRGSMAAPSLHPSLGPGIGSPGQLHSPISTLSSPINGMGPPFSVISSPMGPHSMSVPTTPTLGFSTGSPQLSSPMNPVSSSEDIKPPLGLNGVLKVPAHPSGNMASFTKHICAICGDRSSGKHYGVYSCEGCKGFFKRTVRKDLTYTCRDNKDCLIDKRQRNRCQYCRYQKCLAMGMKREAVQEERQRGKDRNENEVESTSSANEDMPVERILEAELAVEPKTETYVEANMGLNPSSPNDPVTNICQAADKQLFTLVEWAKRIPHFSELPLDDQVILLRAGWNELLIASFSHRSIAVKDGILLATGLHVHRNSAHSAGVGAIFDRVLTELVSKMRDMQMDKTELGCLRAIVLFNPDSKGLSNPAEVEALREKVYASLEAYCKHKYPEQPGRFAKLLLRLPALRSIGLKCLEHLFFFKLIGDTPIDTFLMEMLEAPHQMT
Sequence of Peroxisome proliferator-activated receptor delta (Homo sapiens) (Q03181 whole entry, looked up): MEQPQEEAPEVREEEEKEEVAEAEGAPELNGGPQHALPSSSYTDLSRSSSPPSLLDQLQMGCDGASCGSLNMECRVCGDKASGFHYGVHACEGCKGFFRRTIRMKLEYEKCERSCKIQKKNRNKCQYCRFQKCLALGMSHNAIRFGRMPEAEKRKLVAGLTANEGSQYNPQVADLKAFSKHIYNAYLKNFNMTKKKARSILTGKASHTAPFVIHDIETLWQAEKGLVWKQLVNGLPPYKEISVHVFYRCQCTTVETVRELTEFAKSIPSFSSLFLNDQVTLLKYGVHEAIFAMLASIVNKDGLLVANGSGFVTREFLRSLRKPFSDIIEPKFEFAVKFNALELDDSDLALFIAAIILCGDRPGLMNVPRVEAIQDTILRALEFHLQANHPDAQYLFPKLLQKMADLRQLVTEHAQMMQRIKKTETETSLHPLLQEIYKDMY

As for `Cc1ccccc1OP(=O)(Oc1ccccc1C)Oc1ccccc1C`, the Potency entry in [1], in [2], in [3], in assay [4], in assay [5] and in assay [6] was “inactive” throughout. The Potency entry in assay [7], in [8], in assay [9] and in assay [10] was “inactive” each time.
For `CO/N=C(\C(=O)OC)c1ccccc1CO/N=C(\C)c1cccc(C(F)(F)F)c1`, the Potency was 21.9 µM (active) in assay [11], 21.9 µM (active) in assay [12] and 4.9 µM (active) in [13]. For the same molecule, the Potency entry in [1], in assay [14], in assay [7], in assay [8], in assay [9] and in assay [10] was “inactive” each time. Besides, the Potency result in assay [15] was “inactive”.
With `CCC1(CC)C(=O)N=C(O)NC1=O`, the Potency entry in assay [11], in assay [1], in [12], in assay [2], in [4] and in assay [14] was “inactive” each time. Also, the Potency result in assay [5], in assay [16], in [6], in assay [7], in assay [8] and in assay [9] was “inactive” throughout. In addition, the Potency entry in assay [17], in assay [10] and in [18] was “inactive” throughout.
Turning to `CC(=O)C(Cl)C(=O)N(C)C` (stereo not drawn), the Potency result in assay [11], in [1], in assay [13], in [2], in assay [4] and in [14] was “inactive” in each case. Moreover, the Potency entry in assay [5], in assay [16], in assay [6], in assay [7], in assay [8] and in assay [9] was “inactive” throughout. Moreover, the Potency result in [10], in assay [15] and in [18] was “inactive” throughout.
For the molecule `[O]=[Cr][O][Cr]=[O]`, the Potency entry in assay [11], in assay [19], in assay [2], in assay [3], in [4] and in assay [14] was “inactive” each time. Further, the Potency entry in [6], in assay [7], in assay [8], in assay [20], in [17] and in [10] was “inactive” throughout. Besides, the Potency entry in assay [15] and in assay [18] was “inactive” each time.
With `CCC(C)Br` (stereo not drawn), the Potency result in [11], in assay [1], in assay [12], in assay [13], in assay [2] and in assay [4] was “inactive” each time. In addition, the Potency entry in assay [14], in [5], in assay [16], in [6], in assay [7] and in assay [8] was “inactive” each time. Moreover, the Potency result in assay [20], in [17], in assay [10], in assay [15] and in assay [18] was “inactive” each time.
As for `NC(=O)C(Cl)Cl`, the Potency entry in [11], in assay [1], in assay [12], in [2], in assay [4] and in [6] was “inactive” each time. Also, the Potency result in assay [7], in assay [8], in assay [9], in assay [10] and in assay [15] was “inactive” throughout.
As to `CO/N=C(/C1=NOCCO1)c1ccccc1Oc1ncnc(Oc2ccccc2Cl)c1F`, the Potency result in [1], in [7], in assay [8], in assay [9], in assay [10] and in assay [15] was “inactive” in each case.
Take `C#CCC1=C(C)C(OC(=O)C2C(C=C(C)C)C2(C)C)CC1=O` (stereo not drawn): the Potency result in [12], in [13], in assay [2], in [4], in assay [14] and in [16] was “inactive” in each case. Further, the Potency result in [7], in assay [8], in [9] and in [10] was “inactive” each time.
Regarding `CCc1cccc(C)c1N(C(=O)CCl)[C@@H](C)COC`, the Potency entry in assay [11], in assay [12], in [2], in assay [4], in assay [16] and in assay [7] was “inactive” throughout. Further, the Potency result in assay [8], in assay [9], in assay [10] and in assay [15] was “inactive” in each case.
